Here are results for 13 molecules from PubChem BioAssay (EPA / NIEHS).

“And” between values parts separate entries of the source, which are not always exact repeats. Equal entries are not always repeated. Records with an inconclusive call do not appear. More than one record can exist for a structure, and the calls need not agree. The source made the active and inactive calls. How the source made its calls, unless noted: active means hit-call score of the fitted dose curve at least 0.9, where 1 is the maximum; inactive means score below 0.9.

Assay [1] has as its target human Matrix Metalloproteinase-9 (MMP9), MMP9 (gene 4318) (UniProt P14780). The assay can be described thus: NVS_ENZ_hMMP9: NovaScreen (NVS) Enzymatic Assay for human Matrix Metalloproteinase-9 (MMP9) (AID 2283190; active means hit-call score of the fitted dose curve at least 0.9, where 1 is the maximum;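 further: cell-free recombinant MMP9 protease activity read by fluorescent substrate signal; active means inhibition seen as loss of fluorescence signal versus DMSO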). The method, boiled down:
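Cell-free fluorescence-intensity enzyme activity assay using extracted protein, read 1 h after dosing. Loss of signal versus DMSO baseline indicates inhibition; primary screen in duplicate at 25 uM, actives followed up in concentration series.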

Assay [2] concerns the target Estrogen receptor (Homo sapiens) (UniProt P03372). The assay is described as follows: CCTE_Deisenroth_AIME_384WELL_LUC_Active: CCTE's 384-well Estrogen Receptor Transactivation Assay with AIME metabolic competence (ERTA luciferase; metabolism positive), Deisenroth Lab (AID 2284030; active means hit-call score of the fitted dose curve at least 0.9, where 1 is the maximum). An outline of the steps: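 Estrogenic luciferase signal in VM7Luc4E2 cells is measured at 24 hour, after chemicals have been preconditioned 2 hours with PB/BNF-induced rat hepatic S9 in alginate. Gain of signal is fitted relative to 17beta-estradiol, across 0.002 - 200 uM.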

Assay [3] has as its target mouse Peroxisome Proliferator-activated Receptor gamma (PPARg), Pparg (gene 19016) (UniProt P37238). The assay can be described thus: ATG_mPPARg_XSP2: Attagene TRANS-FACTORIAL Multi-Species (XSP2) HepG2 Assay for mouse Peroxisome Proliferator-activated Receptor gamma (PPARg) (AID 2283830; active means hit-call score of the fitted dose curve at least 0.9, where 1 is the maximum;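 further: hits are gains in reporter mRNA above DMSO so AC50 marks activation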). The method, boiled down:
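Multiplexed TRANS reporter readout: after 24 h chemical exposure of transfected HepG2 cells (with 3 nM 6-alpha-fluorotestosterone, 1.5 nM norgestrel present), RNA reverse-transcribed, amplified, 6-FAM-labelled and resolved by capillary electrophoresis; mouse PPARg-Gal4 induction scored against DMSO.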

The target in assay [4] is zebrafish Thyroid Hormone Receptor alpha (TRa), thraa (gene 30670) (UniProt Q98867). The assay is described as follows: ATG_zfTRa_XSP2: Attagene TRANS-FACTORIAL Multi-Species (XSP1) HepG2 Assay for zebrafish Thyroid Hormone Receptor alpha (TRa) (AID 2283832; active means hit-call score of the fitted dose curve at least 0.9, where 1 is the maximum;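 further: actives raise zebrafish TRa-Gal4 reporter transcript above DMSO baseline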). The method, boiled down:
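Multiplexed TRANS reporter format in HepG2; the medium also contained 3 nM 6-alpha-fluorotestosterone and 1.5 nM norgestrel. Reporter mRNA after 24 h read by RT-PCR and capillary electrophoresis, scored as induction over DMSO.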

Assay [5] can be described thus: UKN5_HCS_SBAD2_cell_viability: Viability Assessment in the University of Konstanz (UKN) Leist Lab Neurite Outgrowth Assay in human iPSC-derived immature Dorsal Root Ganglia Neurons (UKN5) (AID 2284056). The method, boiled down: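 iPSC-derived immature peripheral neurons (SBAD2) seeded on Matrigel with CHIR99021, SU5402 and DAPT, dosed 1 h later for 24 h. Viability from Hoechst H-33342 and calcein-AM live staining, high-content imaging; bidirectional fit versus DMSO.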

The nature of assay [6]: UKN5_HCS_SBAD2_neurite_outgrowth: University of Konstanz (UKN) Leist Lab Neurite Outgrowth Assay in human iPSC-derived immature Dorsal Root Ganglia Neurons (UKN5) (AID 2284070). The following applies: actives raise or lower the signal. An outline of the steps: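 Neurite outgrowth is quantified as calcein-AM-labelled neurite area in human iPSC-derived peripheral neurons treated for 24 h, starting 1 h after plating in medium with CHIR99021 (1.5 uM), SU5402 (5 uM) and DAPT (5 uM).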

Read-out in assay [7]: Collagen I, COL1A1 (gene 1277)
The assay can be described thus: BSK_hDFCGF_CollagenI: BioMAP Diversity Plus: hDFCGF Assay for Collagen I Biomarker Activity (AID 2284250). The following applies: primary human foreskin fibroblasts. The method, boiled down: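 Readout: Collagen I by ELISA after 24 h compound treatment of primary human foreskin fibroblasts. Endpoint analysed for increases relative to DMSO; total protein by SRB in parallel wells flagged cytotoxicity.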

Read-out in assay [8]: Plasminogen activator inhibitor-1 (PAI1), SERPINE1 (gene 5054)
The assay can be described thus: BSK_KF3CT_PAI1: BioMAP Diversity Plus: KF3CT Assay for Plasminogen activator inhibitor-1 (PAI1) Biomarker Activity (AID 2284252). The following applies: primary human keratinocytes with fibroblasts. An outline of the steps:
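In this co-culture of primary human keratinocytes and foreskin fibroblasts, PAI-1 was measured by ELISA at 24 h and fitted upward from DMSO.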

Read-out in assay [9]: Intercellular Adhesion Molecule 1 (ICAM1), ICAM1 (gene 3383)
The assay can be described thus: BSK_BE3C_ICAM1: BioMAP Diversity Plus: BE3C Assay for Intercellular Adhesion Molecule 1 (ICAM1) Biomarker Activity (AID 2284278).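 Further: cell-surface ICAM-1 protein level quantified by ELISA.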 The following applies: primary human bronchial epithelial cells. An outline of the steps:
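hu bronchial epithelial primary cells, 24 h cpd exposure, ICAM-1 ELISA; gain-of-signal fit vs DMSO baseline.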

Read-out in assay [10]: Interferon-inducible T-cell alpha chemoattractant (ITAC), CXCL11 (gene 6373)
The assay can be described thus: BSK_BE3C_ITAC: BioMAP Diversity Plus: BE3C Assay for Interferon-inducible T-cell alpha chemoattractant (ITAC) Biomarker Activity (AID 2284279). The following applies: primary human bronchial epithelial cells. An outline of the steps: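 ELISA read-out of I-TAC after 24 h chemical dosing of human lung primary bronchial epithelial cells; gain-of-signal fit vs DMSO baseline. Parallel SRB total-protein staining (0.1% SRB, 10% TCA fixation, 560 nm) assessed cytotoxicity.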

Read-out in assay [11]: Interleukin-8 (IL8), CXCL8 (gene 3576)
The assay can be described thus: BSK_BE3C_IL8: BioMAP Diversity Plus: BE3C Assay for Interleukin-8 (IL8) Biomarker Activity (AID 2284280). The following applies: primary human bronchial epithelial cells. An outline of the steps:
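Dose human bronchial epithelial cells with chemical; incubate 24 h; quantify IL-8 by ELISA; fit response upward versus DMSO controls.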

Read-out in assay [12]: Epidermal growth factor receptor (EGFR), EGFR (gene 1956)
The assay can be described thus: BSK_BE3C_EGFR: BioMAP Diversity Plus: BE3C Assay for Epidermal growth factor receptor (EGFR) Biomarker Activity (AID 2284281). The following applies: primary human bronchial epithelial cells. The method, boiled down: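 ELISA read-out of EGFR levels on human bronchial epithelial primary cells collected 24 h post-dosing. DMSO served as negative control and baseline for gain-of-signal fitting.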

Read-out in another assay: KRT18 (gene 3875)
The assay can be described thus: BSK_BE3C_Keratin818: BioMAP Diversity Plus: BE3C Assay for Keratin 818 Biomarker Activity (AID 2284282). The following applies: primary human bronchial epithelial cells. The method, boiled down: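 In this multiplexed primary-cell system, bronchial epithelial cells were dosed and harvested at 24 h. Keratin 8/18 was determined by ELISA and analysed for increases over DMSO controls.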

Read-out in assay [13]: Plasminogen activator inhibitor-1 (PAI1), SERPINE1 (gene 5054)
The assay is described as follows: BSK_CASM3C_PAI1: BioMAP Diversity Plus: CASM3C Assay for Plasminogen activator inhibitor-1 (PAI1) Biomarker Activity (AID 2284284).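 Further: PAI-1 protein level measured by ELISA 24 h after dosing.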 The following applies: primary human coronary artery smooth muscle cells.

Read-out in assay [14]: TIMP metallopeptidase inhibitor 2 (TIMP2), TIMP2 (gene 7077)
The assay is described as follows: BSK_hDFCGF_TIMP2: BioMAP Diversity Plus: hDFCGF Assay for TIMP metallopeptidase inhibitor 2 (TIMP2) Biomarker Activity (AID 2284289). The following applies: primary human foreskin fibroblasts. An outline of the steps:
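Primary human foreskin fibroblasts in the hDFCGF system, dosed for 24 h; TIMP-2 level measured by ELISA, fitted in the positive direction against DMSO; cytotoxicity checked in parallel by sulforhodamine B total protein staining.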

Read-out in the next assay: CD69, CD69 (gene 969)
The assay is described as follows: BSK_LPS_CD69: BioMAP Diversity Plus: LPS Assay for CD69 Biomarker Activity (AID 2284303). The following applies: primary human HUVEC with PBMC. The method, boiled down:
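CD69 surface levels were read by ELISA after 24 h chemical treatment of an LPS-stimulated HUVEC plus PBMC co-culture; positive-direction fit against DMSO vehicle.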

The next assay concerns DIO3 (gene 1735). The assay is described as follows: CCTE_GLTED_hDIO3: CCTE's human Deiodinase 3 (DIO3) Inhibition Assay, Great Lakes Toxicology and Ecology Division (GLTED) Lab (AID 2284055; active means hit-call score of the fitted dose curve at least 0.9, where 1 is the maximum;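 further: potency is for inhibition seen as loss of released iodide signal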). An outline of the steps: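 Steps: incubate adenovirus-produced hDIO3 with chemical for 3 hours; detect freed iodide via cerium-arsenic Sandell-Kolthoff colorimetry; compare with DMSO baseline.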

In assay [15] the target is human Beta-secretase (BACE), BACE1 (gene 23621) (UniProt P56817). The assay can be described thus: NVS_ENZ_hBACE: NovaScreen (NVS) Enzymatic Assay for human Beta-secretase (BACE) (AID 2283140; active means hit-call score of the fitted dose curve at least 0.9, where 1 is the maximum;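 further: hits are inhibitors that reduce fluorescent substrate signal versus DMSO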). An outline of the steps:
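Enzyme activity of SF9-produced BACE1 is measured cell-free by fluorescence, 1 hour post dosing, normalised to DMSO. Screening used 25 uM in duplicate, with concentration-response follow-up for actives.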

The target in assay [16] is human Dual Specificity Protein Phosphatase 3 (DUSP3), DUSP3 (gene 1845) (UniProt P51452). The assay is described as follows: NVS_ENZ_hDUSP3: NovaScreen (NVS) Enzymatic Assay for human Dual Specificity Protein Phosphatase 3 (DUSP3) (AID 2283152; active means hit-call score of the fitted dose curve at least 0.9, where 1 is the maximum;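 further: phosphatase activity of recombinant human DUSP3 on a fluorogenic substrate without cells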). The method, boiled down:
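Cell-free fluorescence-intensity enzyme activity assay with recombinant protein and substrate; loss of signal fitted relative to DMSO baseline. Primary screen in duplicate at 25 uM, actives then run in concentration series; measured 0 h after dosing.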

The nature of assay [17]: NVS_IC_rCaBTZCHL: NovaScreen (NVS) Ion Channel Assay for Calcium Channel, Type L, Benzothiazepine Site (CaBTZCHL) (AID 2283337; active means hit-call score of the fitted dose curve at least 0.9, where 1 is the maximum). The method, boiled down:
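Benzothiazepine-site binding was assessed in a tissue-derived, cell-free rat cortical membrane system. After 1.5 h exposure, radioactivity retained on filters was quantified by scintillation; positive and negative controls accompanied every plate.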

Sequence of human Dual Specificity Protein Phosphatase 3 (DUSP3), DUSP3 (gene 1845) (P51452 whole entry, looked up): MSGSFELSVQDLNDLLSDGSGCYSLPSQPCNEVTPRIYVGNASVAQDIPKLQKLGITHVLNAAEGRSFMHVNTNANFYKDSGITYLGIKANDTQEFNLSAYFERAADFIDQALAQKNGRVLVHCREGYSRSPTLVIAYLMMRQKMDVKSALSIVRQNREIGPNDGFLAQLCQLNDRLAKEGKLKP
Sequence of human Beta-secretase (BACE), BACE1 (gene 23621) (P56817 whole entry, looked up): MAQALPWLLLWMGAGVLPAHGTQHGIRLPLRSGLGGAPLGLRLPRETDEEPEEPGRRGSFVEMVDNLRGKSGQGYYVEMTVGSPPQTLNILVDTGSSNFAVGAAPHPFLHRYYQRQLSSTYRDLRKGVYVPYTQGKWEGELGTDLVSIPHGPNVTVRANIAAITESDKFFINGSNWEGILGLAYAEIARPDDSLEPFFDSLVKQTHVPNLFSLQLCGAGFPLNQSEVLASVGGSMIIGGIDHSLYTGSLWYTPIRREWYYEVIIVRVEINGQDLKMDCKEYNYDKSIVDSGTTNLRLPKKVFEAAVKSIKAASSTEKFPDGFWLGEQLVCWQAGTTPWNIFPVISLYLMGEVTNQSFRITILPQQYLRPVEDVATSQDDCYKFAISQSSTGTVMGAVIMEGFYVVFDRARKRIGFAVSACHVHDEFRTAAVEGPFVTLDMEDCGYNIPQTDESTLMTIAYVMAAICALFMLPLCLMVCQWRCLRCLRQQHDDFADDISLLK
Sequence of mouse Peroxisome Proliferator-activated Receptor gamma (PPARg), Pparg (gene 19016) (P37238 whole entry, looked up, the tested form may be a part): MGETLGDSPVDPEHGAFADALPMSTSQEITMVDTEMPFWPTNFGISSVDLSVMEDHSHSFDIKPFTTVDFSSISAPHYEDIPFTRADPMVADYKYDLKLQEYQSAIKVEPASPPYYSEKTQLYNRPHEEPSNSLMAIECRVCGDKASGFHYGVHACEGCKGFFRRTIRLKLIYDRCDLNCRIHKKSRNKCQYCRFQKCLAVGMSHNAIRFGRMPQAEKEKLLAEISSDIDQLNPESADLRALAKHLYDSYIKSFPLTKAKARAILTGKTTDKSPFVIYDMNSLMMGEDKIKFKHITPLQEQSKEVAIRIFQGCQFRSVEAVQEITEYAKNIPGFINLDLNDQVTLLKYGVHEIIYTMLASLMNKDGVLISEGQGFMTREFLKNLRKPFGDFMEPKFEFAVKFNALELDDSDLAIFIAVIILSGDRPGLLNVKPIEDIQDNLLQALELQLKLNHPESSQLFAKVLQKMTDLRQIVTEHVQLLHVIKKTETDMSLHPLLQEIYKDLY
Sequence of zebrafish Thyroid Hormone Receptor alpha (TRa), thraa (gene 30670) (Q98867 whole entry, looked up, the tested form may be a part): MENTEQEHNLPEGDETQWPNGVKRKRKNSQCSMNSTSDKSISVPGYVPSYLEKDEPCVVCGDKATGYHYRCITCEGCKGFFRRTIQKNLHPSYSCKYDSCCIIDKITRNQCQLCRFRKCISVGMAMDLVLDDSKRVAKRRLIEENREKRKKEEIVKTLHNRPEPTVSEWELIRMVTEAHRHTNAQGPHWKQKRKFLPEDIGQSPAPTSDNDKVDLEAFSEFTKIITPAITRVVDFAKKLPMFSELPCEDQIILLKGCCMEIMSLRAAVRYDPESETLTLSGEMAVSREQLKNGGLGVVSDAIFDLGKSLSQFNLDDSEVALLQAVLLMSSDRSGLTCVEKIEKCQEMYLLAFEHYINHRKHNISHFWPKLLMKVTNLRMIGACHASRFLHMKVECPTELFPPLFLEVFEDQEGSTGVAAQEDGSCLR
Sequence of Estrogen receptor (Homo sapiens) (P03372 whole entry, looked up): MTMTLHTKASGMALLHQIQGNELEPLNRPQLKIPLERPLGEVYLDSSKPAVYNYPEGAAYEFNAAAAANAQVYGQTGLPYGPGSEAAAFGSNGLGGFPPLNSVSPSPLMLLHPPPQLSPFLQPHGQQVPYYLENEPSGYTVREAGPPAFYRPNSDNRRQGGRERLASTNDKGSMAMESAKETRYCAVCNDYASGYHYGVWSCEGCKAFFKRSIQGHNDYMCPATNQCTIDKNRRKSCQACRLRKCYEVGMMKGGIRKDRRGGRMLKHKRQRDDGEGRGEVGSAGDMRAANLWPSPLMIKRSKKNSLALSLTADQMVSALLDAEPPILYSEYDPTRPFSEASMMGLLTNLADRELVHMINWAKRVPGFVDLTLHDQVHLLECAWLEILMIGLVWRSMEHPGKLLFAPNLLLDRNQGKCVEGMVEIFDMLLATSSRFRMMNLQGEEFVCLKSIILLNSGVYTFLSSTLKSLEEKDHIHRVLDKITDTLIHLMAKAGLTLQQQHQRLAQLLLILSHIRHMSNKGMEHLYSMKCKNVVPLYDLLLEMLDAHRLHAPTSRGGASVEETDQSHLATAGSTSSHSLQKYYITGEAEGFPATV
Sequence of human Matrix Metalloproteinase-9 (MMP9), MMP9 (gene 4318) (P14780 whole entry, looked up): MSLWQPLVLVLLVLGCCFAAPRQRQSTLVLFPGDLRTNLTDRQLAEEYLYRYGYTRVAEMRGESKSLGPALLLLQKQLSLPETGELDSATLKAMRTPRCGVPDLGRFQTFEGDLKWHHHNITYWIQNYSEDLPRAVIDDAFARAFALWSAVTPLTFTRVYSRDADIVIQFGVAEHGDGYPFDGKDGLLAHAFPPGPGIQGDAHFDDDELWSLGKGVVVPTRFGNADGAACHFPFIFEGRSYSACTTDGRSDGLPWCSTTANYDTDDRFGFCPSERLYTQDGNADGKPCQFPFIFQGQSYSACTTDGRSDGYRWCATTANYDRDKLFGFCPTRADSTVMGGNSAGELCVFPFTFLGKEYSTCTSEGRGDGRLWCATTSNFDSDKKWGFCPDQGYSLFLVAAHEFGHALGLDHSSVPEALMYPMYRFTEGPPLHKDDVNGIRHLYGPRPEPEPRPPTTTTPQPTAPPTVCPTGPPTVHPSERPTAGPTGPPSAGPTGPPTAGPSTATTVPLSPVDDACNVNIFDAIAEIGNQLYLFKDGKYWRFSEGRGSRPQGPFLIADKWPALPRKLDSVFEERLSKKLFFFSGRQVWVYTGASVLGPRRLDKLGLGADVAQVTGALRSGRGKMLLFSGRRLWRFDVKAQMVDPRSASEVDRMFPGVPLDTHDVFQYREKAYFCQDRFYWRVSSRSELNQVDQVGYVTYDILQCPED

For `CN(C)c1ccc(C(c2ccccc2)c2ccc(N(C)C)cc2)cc1`, the molecule was called inactive in assay [1].
Take `CCCCCCC1CCC(=O)O1` (stereo not drawn): the half-maximal activity concentration (AC50) in [2] was 0.000244 µM (active).
Regarding `Cc1cc(O)cc(C)c1Cl`, in assay [3], the AC50 was 72.9 µM (active) and the outcome was inactive. In assay [4], the AC50 was 100 µM (active) and the outcome was inactive.
As for `Oc1cccc2ccccc12`, the call in assay [5] and in [6] was inactive.
`CC[N+](CC)(CC(=O)Nc1c(C)cccc1C)Cc1ccccc1` (tested in a mixture with another compound): the outcome in assay [7], in assay [8], in assay [9], in assay [10], in assay [11] and in assay [12] was inactive. Further, the outcome with KRT18 (gene 3875) is “inactive”; in assay [13] it was “inactive”; in [14] it was “inactive”; with CD69, CD69 (gene 969) it was “inactive”.
Take `Sc1nc2ccccc2s1`: the half-maximal activity concentration (AC50) in the assay on DIO3 (gene 1735) was 61.3 µM (active).
Still for that read-out and setting: then `COC(=O)[C@]1(C)CCC[C@@]2(C)[C@H]1CC=C1C=C(C(C)C)CC[C@@H]12`, with 36 µM (active).
Turning to `CC(C)CC(=O)CC(C)CC(C)C` (stereo not drawn), the outcome in assay [15] was inactive.
For `CCCCCCCCCC/C=C/C1CC(=O)OC1=O` (stereo not drawn), the AC50 in assay [15] was 45.4 µM (active).
In the case of `CN(C)Cc1cc(C(C)(C)C)c(O)c(C(C)(C)C)c1`, the outcome in assay [7], in assay [8], in assay [9], in assay [10], in [11] and in assay [12] was inactive. The outcome (with KRT18 (gene 3875); in assay [13]; in [14]) was inactive. The AC50 with CD69, CD69 (gene 969) was 20 µM (active) and 23.1 µM (active).
`CCCCCCCCCCCCCCCCCC[N+](C)(C)C`: the AC50 in [16] was 7.9 µM (active). Moreover, the outcome in [17] was inactive.
Regarding `O=C(C(=O)c1ccccc1)c1ccccc1`, the outcome in [17] was inactive.
For the molecule `CC1(C)S[C@@H]2[C@H](NC(=O)[C@H](N)c3ccccc3)C(=O)N2[C@H]1C(=O)O`, the AC50 in assay [16] is 8.24 µM (active). The call in [5] and in [6] was inactive.
